Screens: PubChem BioAssay, several laboratories
Sampled rows, rich in hits. Any-hit rate of the full collection: about 9.7%.
M1 antagonist = antagonists of rat M1 muscarinic receptor. Muscarinic acetylcholine receptor M1 (Rattus norvegicus), P08482. CHO-M1 cells, Fluo-4 calcium, ACh EC80 antagonist mode; active compounds read low. B-score at 10 µM. 64,000 tested, 3.4% active. AID 628, 2007;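 active = calcium fluorescence response, raw or row-and-column corrected B-score, differing from the plate sample mean either way at a set confidence level, mostly lower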
Fluor 339 460 = intrinsic fluorescence of library compounds, ex339/em460 – biochemical, MLSMR library, data from DPM-DC assay, artefact control, profiling panel; compound autofluorescence, ex339/em460 nm, NADH buffer; active compounds read high; 1 = no-compound wells, NADH background; fluorescence fold increase at 10 µM; 65,000 tested, 5.5% active; AID 709, 2007;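 active = at 10 µM, mean starting fluorescence two-fold or more over control wells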;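 note: signal is the first read of a kinetic run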
WNV NS2B-NS3 inh = inhibitors of WNV NS2B-NS3 protease, primary screen, biochemical, fluorogenic substrate; z-score (no concentration beside the values); fluorogenic substrate Ex360/Em465; active compounds read low; 65,000 tested, 0.18% active; AID 577, 2007; in the data active = z-score below about -3
Target sequence (P06935 1371-1501 limits assumed): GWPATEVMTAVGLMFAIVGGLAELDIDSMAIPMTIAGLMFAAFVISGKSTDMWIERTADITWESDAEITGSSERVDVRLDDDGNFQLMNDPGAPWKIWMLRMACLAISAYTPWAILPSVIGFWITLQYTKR
Target sequence (P06935 1502-1679 limits assumed): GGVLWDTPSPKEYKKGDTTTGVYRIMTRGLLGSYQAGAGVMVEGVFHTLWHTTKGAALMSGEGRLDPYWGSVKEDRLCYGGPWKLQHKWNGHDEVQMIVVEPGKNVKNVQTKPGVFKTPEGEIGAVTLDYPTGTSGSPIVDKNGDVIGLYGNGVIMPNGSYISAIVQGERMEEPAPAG
BAP1 inh = inhibitors of BAP1 deubiquitinase, primary screen, biochemical, Ub-AMC fluorescence, kinetic. AID 436, 2006. calls only at 20 µM. Ubiquitin carboxyl-terminal hydrolase BAP1 (Homo sapiens), Q92560. 72,000 tested, 0.48% active. recombinant BAP1, Ub-AMC hydrolysis fluorescence kinetic; active compounds read low;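 active = activity remaining at or below 50% of control, provided the compound also passes the data quality filters; inactive = the rest, including low values that fail the filters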
Abs 340nm = compound light absorbance at 340 nm, profiling panel, artefact control, biochemical, MLSMR library, data from PS, PMK, MK assays | compound absorbance at 340 nm, fold over control | 65,000 tested, under 10 active | fold change at 10 µM | AID 708, 2007;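 active = at 10 µM dose, initial 340 nm absorbance at least 2 fold that of control wells; inactive = change under 2 fold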;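 note: initial absorbance extrapolated from kinetic A340 decline of NADH oxidation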
M1 agonist = M1 muscarinic receptor agonists, primary screen, CHO-M1 cells, Fluo-4 calcium, agonist mode; Muscarinic acetylcholine receptor M1; Fluo-4 calcium fluorescence; active compounds read high; B-score at 10 µM; 64,000 tested, 3% active;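 active = fluorescence rise, raw or as B-score row- and column-corrected plate score, outside the 99.7% band of its plate's samples, either direction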
Numbers stand for hits; – = inactive; · = no result given; + = active, no number.

SMILES	M1 antagonist	Fluor 339 460	WNV NS2B-NS3 inh	BAP1 inh	Abs 340nm	M1 agonist
Nc1cccc(N)c1NC(=O)c1ccccc1	·	·	·	–	·	·
Cc1ccccc1-n1nc2c(c1NC(=O)c1ccc(S(=O)(=O)N3CCCCC3)cc1)CSC2	·	·	·	–	·	·
CCCn1c(SCC(=O)N2CCN(c3ccccc3)CC2)nc2ccccc2c1=O	1.9	–	–	–	–	–
COc1cc(CNc2ccc(N3CCOCC3)c(C(=O)O)c2)ccc1OCC(N)=O	–	2.32	–	–	–	–
CN1C(=O)c2ccc(N3CCCC3)cc2C1=O	–	–	–	–	–	13
Cc1c(OCc2nn[nH]n2)ccc2c(-c3ccccc3)cc(=O)oc12	–	–	–	–	–	–
CCCCCC(=O)Nc1ccc2oc(-c3cccnc3)nc2c1	–	3.7	–	·	–	–
O=C(NC1=NCCS1)C1Cc2ccccc2CN1C(=O)c1ccccc1 (stereo not given)	–	–	–	–	–	–
COc1ccc(CN2CCCN(Cc3ccc(OC)cc3)C2c2ccc(F)cc2)cc1	·	·	·	–	·	·
CCOC(=O)c1[nH]c2ccc(OC)cc2c1NC(=O)OC	–	3.6	–	·	–	–
Cc1cc(NC(=O)c2cnn3cccnc23)no1	0.81	–	–	–	–	–
Cc1cccc(NC(=O)c2cnc3scc(C)n3c2=O)c1	–	–	–	–	–	–
COC(=O)c1ccccc1NC(=O)c1ccc2c(c1)C(=O)N(Cc1ccco1)C2=O	·	3.1	–	–	–	·
COc1ccc(-c2nc3oc4cc(OC)ccc4c(=O)c3c(=O)n2Cc2ccco2)cc1	–	3.9	–	–	–	–
O=C(NCc1ccco1)c1nc2nc(-c3cccs3)cc(C(F)(F)F)n2n1	–	3.8	–	·	–	–
CCOC(=O)CNC(=O)CSc1nnc(-c2ccccc2OC)n1CC	–	–	–	–	–	–
Cc1ccc(-c2oc3ncnc(N)c3c2-c2ccc(C)cc2)cc1	–	3.5	–	·	–	–
O=S(=O)(Nc1cccc2ncccc12)c1cccs1	–	–	–	–	–	–
COC(=O)c1cc(COc2ccc3c4c(c(=O)oc3c2)CCCC4)c(C)o1	–	2.18	–	–	–	–
CCC(Oc1ccccc1)C(=O)Nc1ccc(-c2nnc(-c3ccco3)o2)cc1 (stereo not given)	–	2.8	–	·	–	–
COc1ccccc1C1C=C(c2ccc(Cl)cc2)Nc2nc(N3C(=O)CCC3=O)nn21 (stereo not given)	–	–	–	–	–	–
COc1ccc(-c2coc3cc(O)ccc3c2=O)cc1OC	–	3.6	–	–	–	–
CCn1c(CNc2cccc(Cl)c2)nnc1SCC(=O)OC1CCCCC1	–	–	–	–	–	–
CCOC(=O)c1cc2c(=O)n3ccccc3nc2n(CC(C)C)c1=NC(=O)c1ccco1	–	2.5	–	–	–	–
CCOC(=O)CCc1c(C)n(CC)c2cc(-c3ccccc3OC)nn2c1=O	–	3.6	–	–	–	–
SMILES	M1 antagonist	Fluor 339 460	WNV NS2B-NS3 inh	BAP1 inh	Abs 340nm	M1 agonist
COCc1nc(-c2ccc(-c3ccccc3)nc2OC)no1	–	–	–	–	–	–
O=C(NCCCn1ccnc1)c1cccc([N+](=O)[O-])c1	·	·	·	–	·	·
O=C(NCc1n[nH]c(=S)n1-c1ccccc1Cl)c1ccc(S(=O)(=O)N2CCOCC2)cc1	·	·	·	–	·	·
O=C(Nc1ccccc1)c1ccc2nc(-c3ccco3)c(-c3ccco3)nc2c1	–	2.6	–	·	–	–
NC(=O)C1CCN(CCCNC2CC(=O)N(Cc3ccc(N4CCCC4=O)cc3)C2=O)CC1 (stereo not given)	–	–	–	–	–	4.2
Cc1ccc2[nH]c(=O)c(CN(C)C(=O)c3ccccn3)cc2c1	–	–	–	–	–	–
COc1ccc(C2(CC(N)=O)CCOC(C)(C)C2)cc1 (stereo not given)	·	·	·	–	·	·
O=c1[nH]c2ccccc2nc1C(F)(F)C(F)F	–	2.1	–	–	–	–
CCC(=O)N(Cc1cc2cc(OC)ccc2[nH]c1=O)c1cc(C)ccc1C	–	2.37	–	–	–	–
CCC(=O)Nc1cc2nn(-c3ccc(OC)cc3)nc2cc1C	–	3.77	–	·	–	–
CCOc1ccc(-c2nc3n(c(=O)c2C#N)CCCS3)cc1	–	2.76	–	–	–	–
CNc1oc(-c2ccc(Cl)cc2)nc1C#N	–	2.38	–	·	–	–
CCOC(=O)c1cnc2cc3c(cn2c1=O)CCCC3	–	5	–	·	–	–
O=C1N=C(c2ccccc2)C(c2ccccc2)N1 (stereo not given)	–	2.2	–	·	–	–
COC(=O)c1cnn2c(C)c(Cc3cccc(F)c3)c(C)nc12	–	2.1	–	–	–	–
CN(C)c1oc(-c2cccs2)nc1C#N	–	2.37	–	–	–	–
CCS(=O)(=O)N1CCN(S(=O)(=O)c2ccc(F)cc2)CC1	–	–	–	–	–	–
Cc1cc(C)c(C#N)c(SCC(=O)Nc2nnc(-c3ccccc3)s2)n1	–	2.1	–	–	–	–
CCOC(=O)c1cc2c(=O)n3cccc(C)c3nc2n(C)c1=N	–	–	–	·	–	–
O=[N+]([O-])c1ccc(N2CCN(c3ccc([N+](=O)[O-])c4cccnc34)CC2)c(Cl)c1	·	·	·	–	·	·
Cc1cc(OCC(=O)Nc2ccc3oc(-c4ccncc4)nc3c2)ccc1Cl	–	–	–	–	–	–
N#Cc1c(N)c(C#N)c(-c2ccc(O)cc2)c2c1CCCC2	–	2.9	–	·	–	–
O=c1cc(-c2cccc([N+](=O)[O-])c2)c2ccc(OCc3ccc(F)cc3)cc2o1	·	·	·	–	·	·
COc1cccc(OC)c1-c1nnc(-c2cn(C)c3ccccc23)o1	–	3.8	–	·	–	–
CCCOc1ccc(N2C(=O)CC(NCCCN3CCC(C(N)=O)CC3)C2=O)cc1 (stereo not given)	–	–	–	–	–	–
SMILES	M1 antagonist	Fluor 339 460	WNV NS2B-NS3 inh	BAP1 inh	Abs 340nm	M1 agonist
CCOC(=O)C1=C(C)N(CC)C(=O)NC1c1ccccc1[N+](=O)[O-] (stereo not given)	·	·	·	–	·	·
c1cncc(-c2cnc3ccccc3n2)c1	·	·	·	–	·	·
CCOC(=O)c1sc(NC(=O)c2ccc(Cc3ccccc3)cc2)nc1C	·	·	·	–	·	·
O=C(OCc1ccc2c(c1)OCO2)c1ccc(S(=O)(=O)N2CCCCC2)cc1	–	–	–	–	–	–
CCn1c(SCC(=O)N2CCN(c3ccc(F)cc3)CC2)nc2ccccc2c1=O	–	–	–	–	–	–
CC(=O)c1cc2c(cc1NC(=O)c1ccc(-n3nc(C)cc3C)cc1)OCO2	–	2.1	–	·	–	–
CCOC(=O)c1cc2c(=O)n3ccccc3nc2n(Cc2ccccc2)c1=N	–	2.5	–	·	–	–
O=C(O)CCCC(=O)Nc1ccc(Cl)c(Cl)c1	–	–	–	–	–	–
COc1ccc(-c2nc3n(c(=O)c2C#N)CCCS3)cc1	–	2.03	–	·	–	–
COc1ccc(-n2nc(C(=O)NCc3ccco3)c3c4ccccc4n(C)c3c2=O)cc1	–	4.8	–	·	–	–
CCOc1nc(C)ccc1-c1noc(-c2ccncc2)n1	–	–	–	–	–	–
CNc1oc(-c2ccccc2Cl)nc1C#N	–	–	–	–	–	–
